High-throughput results: PubChem, National Center for Advancing Translational Sciences (NCATS)
SMN2 splice up: SMN2 splice variant enhancement; Potency, µM (series often up to 46.1 µM), without a hit: top-dose activity change, positive = activation, actives largely listed as activators; 210,000 tested, 2.8% active; AID 1458; HEK293 SMN2-luciferase splicing reporter, luminescence, 30-36 h; also: % of control where 0% means no effect; nearly all actives have a fitted effect of over 55% in size
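HEK293 cells carry an SMN2 […]–luciferase reporter in which exon 7 inclusion puts luciferase in frame. Cells were plated 10-12 h before compound addition, then incubated 30-36 h at 37C. ONE-Glo luminescence was read; sodium butyrate at 4.5 mM final served as control.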
NPC1 promoter act: activates the NPC1 promoter; Potency, µM (series often up to 9.22 µM), inactives show at the highest dose activation, actives largely listed as activators; AID 485313; Huh7 NPC1 promoter luciferase reporter, 24 h; 320,000 tested, 2.4% active; also: % of control where 0% means no effect; nearly all actives have a fitted effect of over 60% in size
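Luminescence from an NPC1 promoter-driven luciferase reporter in stably transfected Huh7 cells was measured after 24 h compound treatment at 37 °C, followed by 10 min ambient incubation with luciferase detection reagent.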
ELG1 genotox: genotoxicity induction in ELG1-luciferase HEK293T cells; Potency, µM (top dose mostly 46 µM), for inactives: at the top dose activity change, positive = activation, actives largely listed as activators; AID 504466; HEK293T ELG1-luciferase reporter, luminescence, 16 h; 330,000 tested, 1.3% active; also: % of control where 0% means no effect; nearly all actives have a fitted effect of over 60% in size
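Screening used a luciferase reporter fused to human ELG1 in HEK293T cells. Luminescence was read on a CCD plate imager after 16 hr exposure and 30 min ONE-Glo incubation.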
Rab9 promoter act: Rab9 promoter activation | Huh7 Rab9 promoter-luciferase reporter, luminescence, 24 h | Potency, µM (series often up to 9.22 µM), for inactives: at the highest dose activation, negative = inhibition, usual class: activators | 320,000 tested, 2.8% active | AID 485297; also: % of control where 0% means no effect; nearly all actives have a fitted effect of over 60% in size
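Quantitative HTS format; Huh7 Rab9-luciferase reporter cells (1500/well) receive compound 2 h post-plating, incubate 24 h at 37 °C, then get luciferase reagent for 10 min before luminescence reading.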
FLuc counter: firefly luciferase modulation, counter-screen for miR-21 project. P08659. purified FLuc, Km substrates, luminescence inhibition. Potency, µM (top dose mostly 57.5 µM), for the others: top-dose activity change, negative = inhibition, actives largely listed as inhibitors. 360,000 tested, 6.9% active;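 also: plate controls were vehicle for no effect and reference inhibitor for full effect; nearly all actives have a fitted effect of over 55% in size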
Target sequence (P08659 whole entry, looked up): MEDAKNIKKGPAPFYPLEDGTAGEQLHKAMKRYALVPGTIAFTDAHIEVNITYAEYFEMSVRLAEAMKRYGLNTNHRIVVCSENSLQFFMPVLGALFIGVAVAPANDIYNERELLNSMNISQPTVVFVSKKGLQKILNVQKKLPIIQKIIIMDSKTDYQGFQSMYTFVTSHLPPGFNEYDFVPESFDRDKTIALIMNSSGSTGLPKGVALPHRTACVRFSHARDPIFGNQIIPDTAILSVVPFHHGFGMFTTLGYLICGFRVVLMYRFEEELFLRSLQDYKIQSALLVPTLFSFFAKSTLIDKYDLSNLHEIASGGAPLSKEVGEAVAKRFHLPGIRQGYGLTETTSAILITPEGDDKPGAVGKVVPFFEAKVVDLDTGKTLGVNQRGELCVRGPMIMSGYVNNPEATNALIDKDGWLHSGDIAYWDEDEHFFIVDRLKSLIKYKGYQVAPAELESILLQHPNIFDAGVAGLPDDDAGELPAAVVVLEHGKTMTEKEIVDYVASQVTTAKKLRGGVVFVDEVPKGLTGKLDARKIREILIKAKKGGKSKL
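Purified P. pyralis luciferase, 10 nM final, with Km-level 10 uM D-luciferin and 10 uM ATP in 50 mM Tris acetate pH 7.5, 10 mM Mg acetate, 0.01% Tween-20, 0.05% BSA; 6-point qHTS titration about 60 µM downward; luminescence read.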
* hit, by the source's call; ? = inconclusive; . = not tested or not shown; [ ] = another dose, or the depositor's remark. Most compounds without a hit are left out; they make up all but 7.5% or so of the library. Calls follow the shape of the dose curve; as a rule, active = well fitted curve in the direction sought with a large enough effect; inconclusive = small, poorly fitted or top-dose-only effect, or another doubt; inactive = no such curve, though single readings can be large; an effect the other way counts as inactive or inconclusive. Potency is read from the fitted curve at half-maximal effect.

SMILES	SMN2 splice up	NPC1 promoter act	ELG1 genotox	Rab9 promoter act	FLuc counter
Cc1cccc(/C=C\c2nc3ccccc3c(=O)[nH]2)c1	2.8µM*	?	10µM*	?	0.85µM*
CNc1nc(NCc2ccccc2)nc(N)c1[N+](=O)[O-]	.	-2%	18µM*	-1%	6%
Cc1cccc(NC(=O)C(=O)NNC(=O)c2ccc(C(C)(C)C)cc2)c1	.	0%	5%	21%	-19%
NCCSc1nc2ccccc2s1	-19%[9.22 µM]	.	.	.	.
CCc1nnc(NC(=O)c2cc(C)nc3ccccc23)s1	5%	1%	2%	3%	-16%
C(=C/c1nccc2c1[nH]c1ccccc12)/c1ccc2c(c1)OCO2	11%	?	?	27%	3µM*
CC(C)(C)C(=O)Nc1ccc(/C=C/C(=O)c2ccco2)cc1	.	0.35µM*	18µM*	0.45µM*	0.43µM*
O=C(OC1CCCCC1=O)c1cc(=O)c2ccccc2o1 (centres undefined)	?	1%	2%	-1%	3%
COc1ccc2nc(NC(=O)c3nc(SCc4ccccc4F)ncc3Cl)sc2c1	9%	.	.	.	3%
CCOC(=O)c1c(C)[nH]c(C(=O)COC(=O)c2ccccc2NC(=O)c2ccco2)c1C	-10%	-4%	2%	-1%	-18%
COc1cccc(NC(=O)Nc2ccc3nsnc3c2)c1	13µM*	?	0%	2.8µM*	7.6µM*
CCc1ccc(N=C2N=C(N)c3ccccc32)cc1	?	-3%	?	29%	2.7µM*
CC(C)n1c(-c2ccc(N(C)C)cc2)nc2ccccc21	10%	1%	18%	?	7.6µM*
O=C(CSc1nc2c([nH]c3ccccc32)c(=O)n1-c1ccc(Cl)cc1)N1CCc2ccccc21	.	.	.	.	-3%
CC(C)(C)c1ccc(C(=O)N/N=C/c2cccc(Cl)c2)cc1	1%	?	-6%	?	4.8µM*
CC(=O)Nc1ccc(-c2cc(-c3ccc(NC(C)=O)cc3)nc(-c3ccccc3)n2)cc1	0%	-12%	0%	-3%	1%
COc1cc(-c2noc(-c3ccc(NCc4ccccc4)c([N+](=O)[O-])c3)n2)cc(OC)c1OC	.	.	.	.	15µM*
N#CCCSCc1ccc(OCC(=O)O)cc1	14%	1%	0%	-3%	-4%
Cc1ccccc1-c1cc2nc(C)c(C)c(=O)n2[nH]1	.	?	?	?	19µM*
c1ccc(Nc2ccnc(Nc3ccccc3)n2)cc1	.	2.5µM*	?	?	1.9µM*
Oc1cccc(-c2nc3ccccc3s2)c1	?	1%	1.5µM*	?	1.7µM*
O=C1CC(c2ccccc2)CC(O)=C1C=Nc1cccc(Cl)c1 (centres undefined)	-3%[1.84 µM]	-6%	1%	-6%	7.6µM*
Cc1ccc(C)c(NC(=O)c2cnn(-c3ccccc3)c2C)c1	.	30%	6%	?	21µM*
Cc1c(/C=N/O)sc2ccccc12	.	-4%	1%	-1%	?
CC1CCc2c(sc3ncn(CCO)c(=O)c23)C1 (centres undefined)	13µM*	?	21µM*	2.5µM*	17µM*
SMILES	SMN2 splice up	NPC1 promoter act	ELG1 genotox	Rab9 promoter act	FLuc counter
Clc1nc(-c2ccccn2)nc2scc(-c3ccccc3)c12	5.6µM*	?	?	4.5µM*	0.38µM*
COc1ccc(NC(C)=O)cc1CNC(=O)CN1CCOCC1	.	-1%	-3%	-7%	0%
CCc1ccc(-c2nc(CS(=O)CC(=O)NCCN3CCCCCC3)c(C)o2)cc1 (centres undefined)	.	-3%	1%[9.26 µM]	0%	?
COc1c(C)cc(C(=O)C2CCCN(C(=O)c3ccc4[nH]ccc4c3)C2)cc1C (centres undefined)	.	-1%	-2%	8%	-7%
CN(C(=O)c1ccc(COc2ccccc2Cl)o1)c1ccccc1	.	20%	-1%	-6%	-5%
O=C(/C=C/c1cc(Br)ccc1O)c1ccco1	.	-1%	21%	-1%	?
Cc1cccc(CSc2ncc(Cl)c(C(=O)Nc3nnc(C)s3)n2)c1	2%	.	.	.	?
Cc1ccc(CNC(=O)CSc2ccc(-c3cccs3)nn2)cc1	3%	-6%	-3%	-2%	-1%
Clc1nssc1=Nc1ccccc1	-12%	1%	-7%	-3%	21µM*
